Experimental data published in PubChem BioAssay AID1345085 (National Center for Advancing Translational Sciences (NCATS), 2018).
Inconclusive results are not listed. Activity calls are given as the source filed them. The call rests on the fitted dose curve; in most records, active means well fitted cell-killing curve with a large enough effect; inconclusive means small, poorly fitted or top-dose-only effect, or effect the other way; inactive means no such curve, though single readings can be large or run the other way.

tested on: C33A; experiment: Confirmatory qHTS for gynecologic anti-cancer compounds from libraries of approved drugs and bioactive compounds; conditions: gynecologic cancer cell panel viability, ATPlite luminescence, 48 h; series mostly up to 57.6 µM; activity change, negative = viability loss: at the top concentration; further: nearly all actives have a fitted effect of over 55% in size
Procedure, shortened: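 1,000 cells/well; 16 h pre-incubation 37 C, 5% CO2; pin-transferred cpd in DMSO, 11 conc (1:3), 57.5 uM–0.977 nM; 48 h; ATPlite, 15 min RT; luminescence → IC50.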
On the % scale 0 is the no-effect control and ±100 the full control effect; potency means the concentration at half of the fitted maximal effect.

SMILES	Potency	activity change, negative = viability loss
COc1cc(N2CCC(N3CCN(C)CC3)CC2)ccc1Nc1ncc(Cl)c(Nc2ccccc2S(=O)(=O)C(C)C)n1	27.3 µM (active)	
CC(C)Nc1cc(-c2c[nH]c(C(=O)N[C@H](CO)c3cccc(Cl)c3)c2)c(Cl)cn1		-12.1% (inactive)
Cc1nc(N)nc(N)c1-c1ccc(Cl)c(Cl)c1	0.172 µM (active)	
CN(C)c1ccc(-c2nc3ncc(Cl)c(N4CCN(CC(=O)Nc5nccs5)CC4)c3[nH]2)cc1		-12.9% [at 19.5 µM] (inactive)
Cn1cc(-c2ccc3ncc(Cc4ccc5ncccc5c4)n3n2)cn1		-11.7% (inactive)
O=C(c1ccc(F)c(F)c1Nc1ccc(I)cc1F)N1CC(O)([C@@H]2CCCCN2)C1	27.3 µM (active)	
CN1CCN(Cc2ccc(NC(=O)Nc3ccc(Oc4cc(NC(=O)C5CC5)ncn4)cc3)cc2C(F)(F)F)CC1	7.69 µM (active)	
NS(=O)(=O)c1ccc(Nc2nc(OCC3CCCCC3)c3[nH]cnc3n2)cc1		15.5% (inactive)
CCN(CC)CCCC(C)Nc1c2ccc(Cl)cc2nc2ccc(OC)cc12 (stereo unspecified)	24.3 µM (active)	
COc1cc2c(cc1-c1c(C)noc1C)ncc1[nH]c(=O)n(C(C)c3ccccn3)c12 (stereo unspecified)		-3.53% (inactive)
CC(C)C[C@H](NC(=O)[C@H](Cc1ccccc1)NC(=O)c1cnccn1)B(O)O	0.153 µM (active)	
CNC(=O)c1nn(C)c2c1C(C)(C)Cc1cnc(Nc3ccc(N4CCN(C)CC4)cc3)nc1-2		-11.1% (inactive)
Nc1ccccc1NC(=O)c1ccc(CNC(=O)OCc2cccnc2)cc1	5.44 µM (active)	
Cc1c(C)n(Cc2ccc(-c3ccccc3C(=O)O)cc2)c2ccc(C(=O)N[C@@H](C)c3ccc([N+](=O)[O-])cc3)cc12		10.7% (inactive)
CCCCc1oc2ccc(NS(C)(=O)=O)cc2c1C(=O)c1ccc(OCCCN(CCCC)CCCC)cc1	27.3 µM (active)	
OCc1ccc(-c2ccc(-c3ccc(CO)s3)o2)s1		-12.9% [at 19.5 µM] (inactive)

SMILES	Potency	activity change, negative = viability loss
Cc1ccc(NC(=O)c2ccc(CN3CCN(C)CC3)cc2)cc1Nc1nccc(-c2cccnc2)n1		-24.7% (inactive)
COc1cc(-c2nn(C3CCC(N4CCN(C(C)=O)CC4)CC3)c3ncnc(N)c23)ccc1NC(=O)c1cc2ccccc2n1C (stereo unspecified)		-12.7% (inactive)
CC[C@@]1(O)C(=O)OCc2c1cc1n(c2=O)Cc2cc3cc(O)ccc3nc2-1	0.306 µM (active)	
Cn1cnc2c(F)c(Nc3ccc(Br)cc3F)c(C(=O)NOCCO)cc21		-21.1% (inactive)
CCC1C(=O)N(C)c2cnc(Nc3ccc(C(=O)NC4CCN(C)CC4)cc3OC)nc2N1C1CCCC1 (stereo unspecified)	0.0544 µM (active)	
COc1cc2c(Nc3ccc(NC(=O)c4ccccc4)cc3)ncnc2cc1OCCCN1CCOCC1	27.3 µM (active)	
N=C(N)c1ccc(OCCCCCOc2ccc(C(=N)N)cc2)cc1		-15.8% (inactive)
NC(=O)c1ccc2nc(-c3ccc(Oc4ccc(Cl)cc4)cc3)[nH]c2c1		-24.7% (inactive)
C[C@@H](Oc1cc(-c2cnn(C3CCNCC3)c2)cnc1N)c1c(Cl)ccc(F)c1Cl	24.3 µM (active)	
CC(C)Oc1ccc(C(=O)NC(CNC(=O)CN(C)C)Cc2ccc(-c3cn4cccc(C(C)O)c4n3)cc2)cc1Cl (stereo unspecified)		-17.7% (inactive)
CC1(C)[C@@H](O)CC[C@]2(C)[C@H]3C(=O)C=C4[C@@H]5C[C@@](C)(C(=O)O)CC[C@]5(C)CC[C@@]4(C)[C@]3(C)CC[C@@H]12		8.69% (inactive)
CN(C)C/C=C/C(=O)Nc1cc2c(Nc3ccc(F)c(Cl)c3)ncnc2cc1OC1CCOC1 (stereo unspecified)	6.85 µM (active)	
CCN(CC)CCOc1ccc(/C(=C(\Cl)c2ccccc2)c2ccccc2)cc1	79.4 µM (active)	
CCOc1cc2ncc(C#N)c(Nc3ccc(F)c(Cl)c3)c2cc1NC(=O)/C=C/CN(C)C	8.63 µM (active)	
O=C1c2c(O)ccc(O)c2C(=O)c2c(NCCNCCO)ccc(NCCNCCO)c21	0.306 µM (active)	
